Test results reported in the supplement of paper PMC10127200.
Structures can show the parent of a compound that is named as a salt.

Assays:
Assay in all cases: Euclidean distance of Cell Painting phenotypic profile (signed KS, 77 features) to DMSO centroid (dimensionless distance); 5 or 10 uM (library dependent); higher = stronger phenotypic change vs DMSO (phenoactivity)
Details in all cases: 48 h
[1] = tested on: 786-O
How it was run: (§1)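 Phenoactivity is defined as the Euclidean distance from a compound profile to the median vehicle profile. Each profile comprised 77 Harmony features, scored as signed Kolmogorov-Smirnov statistics versus same-plate vehicle wells, then plate-position corrected, correlation-weighted and replicate-averaged at the top dose. Five cancer lines and one healthy fibroblast line were exposed to library compounds for 48 h at 10 or 5 uM (0.1% DMSO final).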

[2] = tested on: A549
How it was run: as §1

[3] = tested on: DU145
How it was run: as §1

[4] = tested on: FB
How it was run: as §1

[5] = tested on: HEPG2
How it was run: as §1

[6] = tested on: OVCAR4
How it was run: as §1

| SMILES | Euclidean distance [1] | Euclidean distance [2] | Euclidean distance [3] | Euclidean distance [4] | Euclidean distance [5] | Euclidean distance [6] |
| --- | --- | --- | --- | --- | --- | --- |
| CC(C)(CO)[C@@H](O)C(=O)NCCC(=O)O [D-Pantothenic acid] | 1.36 | 0.696 | 0.734 | 1.08 | 0.485 | 1.11 |
| CC[C@@H]1C(=O)N(C)c2cnc(Nc3ccc(C(=O)NC4CCN(C)CC4)cc3OC)nc2N1C1CCCC1 | 3.46 | 3.75 | 3.25 | 3.72 | 2.48 | 3.25 |
| Nc1ccc2ncnc(NCCc3ccc(Oc4ccccc4)cc3)c2c1 | 1.67 | 1.95 | 1.06 | 1.68 | 3.12 | 0.755 |
| CCC[C@@H]1C[C@@H](C(=O)N[C@@H]([C@H]2O[C@H](SC)[C@H](O)[C@@H](O)[C@H]2O)[C@@H](C)O)N(C)C1 [Lincomycin Hydrochloride Monohydrate] | 0.425 | 0.311 | 0.923 | 0.981 | 0.275 | 1.41 |
| CNC(=O)c1ccc(N2C(=S)N(c3cnc(C#N)c(C(F)(F)F)c3)C(=O)C23CCC3)cc1F | 1.4 | 1.24 | 0.954 | 0.828 | 1.01 | 1.16 |
| CCN1C(=O)C=CC1=O [N-Ethylmaleimide (NEM)] | 3.6 | 1.27 | 1.23 | 1.58 | 0.6 | 1.06 |
| CC(C)c1onc(-c2c(Cl)cccc2Cl)c1COc1ccc(/C=C/c2cccc(C(=O)O)c2)c(Cl)c1 | 1.58 | 0.795 | 1.01 | 1.26 | 1.42 | 1.02 |
| NCCS [2-Aminoethanethiol] | 1.12 | 0.781 | 1.46 | 0.594 | 0.508 | 1.1 |
| Nc1ncnc2c1ncn2[C@@H]1O[C@H](CO)[C@@H](O)[C@H]1O [Adenosine] | 1.13 | 2.77 | 1.12 | 0.92 | 0.753 | 1.22 |
| C[C@@H](OC[C@@]1(c2ccccc2)CC[C@]2(CCC(=O)N2)CN1)c1cc(C(F)(F)F)cc(C(F)(F)F)c1 [Rolapitant] | 1.23 | 1.85 | 1.34 | 1.17 | 1.3 | 1.41 |
| Cc1cc([C@@H](C)Nc2ccccc2C(=O)O)c2nc(N3CCOCC3)cc(=O)n2c1 | 1 | 1.82 | 1.52 | 1.71 | 1.59 | 3.2 |
| CC(=O)Nc1ccc(OC(=O)c2ccccc2OC(C)=O)cc1 [Benorylate] | 1.08 | 1.08 | 1.31 | 1.41 | 0.561 | 1.13 |
| Nc1ccn(C[C@@H](CO)OCP(=O)(O)O)c(=O)n1 [Cidofovir] | 1.22 | 1.39 | 1.14 | 0.855 | 0.834 | 1.26 |
| Cc1cc(CC(C)CC(C)(C)C)n(O)c(=O)c1 (stereo not given) [Piroctone Olamine] | 2.93 | 3.56 | 4.37 | 3.73 | 3.88 | 4.49 |
| O=C(NCc1ccccc1)c1csc(Nc2ccncn2)n1 [Thiazovivin] | 1.92 | 1.18 | 2.87 | 2.01 | 1.84 | 1.6 |
| CCCCCCCC(=O)N[C@H](CN1CCCC1)[C@H](O)c1ccc2c(c1)OCCO2 [Eliglustat] | 0.75 | 1.58 | 1.05 | 1.48 | 1.2 | 1.06 |
| COc1cc2c(cc1OC)-c1cc3ccc(OC)c(OC)c3c[n+]1CC2 [Palmatine] | 0.525 | 0.996 | 0.565 | 0.73 | 1.18 | 0.631 |
| CC(C)(c1ccc(O)cc1)c1ccc(O)cc1 [Bisphenol A] | 0.955 | 1.21 | 0.773 | 0.78 | 0.694 | 0.934 |
| CN1CCc2c(c3ccccc3n2Cc2ccc(C(=O)NO)cc2)C1 [Tubastatin A HCl] | 0.602 | 0.832 | 0.783 | 1.34 | 0.601 | 0.657 |
| CCC(=O)N1CC[C@H](Nc2ncnc3c2CN(c2cnc(OC)c(C(F)(F)F)c2)CC3)C1 [leniolisib(CDZ 173)] | 1.06 | 1.1 | 1.67 | 1.76 | 0.969 | 1.59 |
| O=C(O)CSc1nnc(Br)n1-c1ccc(C2CC2)c2ccccc12 [Lesinurad] | 0.529 | 0.673 | 0.762 | 0.983 | 1.61 | 0.826 |
| O=C(c1cn(Cc2cncn2Cc2ccc(Br)cc2)cc1-c1cccc2ccccc12)N1CCOCC1 | 2.26 | 2.37 | 1.56 | 2.75 | 1.15 | 1.92 |
| CCc1cc2c(cc1N1CCC(N3CCOCC3)CC1)C(C)(C)c1[nH]c3cc(C#N)ccc3c1C2=O | 1.54 | 2.54 | 0.905 | 1.15 | 0.968 | 1.01 |

| SMILES | Euclidean distance [1] | Euclidean distance [2] | Euclidean distance [3] | Euclidean distance [4] | Euclidean distance [5] | Euclidean distance [6] |
| --- | --- | --- | --- | --- | --- | --- |
| CN1C2CCCC1CC(NC(=O)c1nn(C)c3ccccc13)C2 (stereo not given) [Granisetron] | 1.06 | 0.852 | 0.646 | 1.23 | 1 | 2.06 |
| Cn1cc(-c2ccc3ncc(Cc4ccc5ncccc5c4)n3n2)cn1 | 1.26 | 0.825 | 0.747 | 0.784 | 1.92 | 1.31 |
| CN(C)c1cc(NC(=O)CNC(C)(C)C)c(O)c2c1C[C@H]1C[C@H]3[C@H](N(C)C)C(O)=C(C(N)=O)C(=O)[C@@]3(O)C(O)=C1C2=O [Tigecycline] | 1.81 | 0.996 | 1.03 | 1.6 | 1.09 | 1.18 |
| CCCC(CCC)C(N)=O [Valpromide] | 0.509 | 1.08 | 1 | 1.42 | 0.77 | 1.44 |
| COc1ccc(C(Cl)=C(c2ccc(OC)cc2)c2ccc(OC)cc2)cc1 [Chlorotrianisene] | 1.13 | 1.23 | 0.763 | 1.08 | 1.11 | 1.04 |
| CCCCOc1ccc(C(=O)CCN2CCCCC2)cc1 [Dyclonine HCl] | 1.45 | 0.937 | 1.42 | 0.997 | 1.96 | 0.828 |
| CN(C)CC(c1ccc(O)cc1)C1(O)CCCCC1 (stereo not given) [Desvenlafaxine] | 0.678 | 0.707 | 0.899 | 0.932 | 0.34 | 1.95 |
| CCN(CC)Cc1ccc2cc(COC(=O)Nc3ccc(C(=O)NO)cc3)ccc2c1 [Givinostat (ITF2357)] | 2.68 | 3.9 | 2.88 | 3.63 | 4.2 | 3.32 |
| CC(C)C[C@H](NC(=O)[C@@H](NC(=O)c1cccc(-c2ccccc2)n1)[C@@H](C)O)B(O)O | 4.27 | 4.06 | 4.4 | 3.55 | 4.77 | 5.53 |
| NCCc1c[nH]cn1 [Histamine 2HCl] | 1.32 | 0.957 | 0.954 | 1.22 | 0.814 | 0.832 |
| CC1(C)[C@@H](O[C@H]2O[C@H](C(=O)O)[C@@H](O)[C@H](O)[C@H]2O[C@@H]2O[C@H](C(=O)O)[C@@H](O)[C@H](O)[C@H]2O)CC[C@]2(C)[C@H]3C(=O)C=C4[C@@H]5C[C@@](C)(C(=O)O)CC[C@]5(C)CC[C@@]4(C)[C@]3(C)CC[C@@H]12 [Diammonium Glycyrrhizinate] | 1.05 | 1.68 | 1.1 | 0.929 | 0.457 | 1.73 |
| NS(=O)(=O)c1cc(C(=O)O)c(NCc2ccco2)cc1Cl [Furosemide] | 1.62 | 0.823 | 1.83 | 1.25 | 0.788 | 0.747 |
| O=C(O)c1ccccn1 [Picolinic acid (PCL 016)] | 0.642 | 0.409 | 2.15 | 0.847 | 0.761 | 0.799 |
| COCCCN1CCC(NC(=O)c2cc(Cl)c(N)c3c2OCC3)CC1 [Prucalopride Succinate] | 0.846 | 1.22 | 1.04 | 1.4 | 0.733 | 1.47 |
| Cc1ccc2c(c1)C(=O)C1(O)CCN(c3ccccc3)C1=N2 (single isomer, unassigned; (-)) [(-)-Blebbistatin] | 1.29 | 1.46 | 1.36 | 1.03 | 1.13 | 1.46 |
| CC(=O)O[C@]1(C(C)=O)CC[C@H]2[C@@H]3C=C(Cl)C4=CC(=O)CC[C@]4(C)[C@H]3CC[C@@]21C [Chlormadinone acetate] | 1.27 | 1.1 | 1.72 | 1.26 | 0.98 | 0.962 |
| C[C@@H](Nc1cc(F)cc(F)c1)c1cc(C(=O)N(C)C)cc2c(=O)cc(N3CCOCC3)oc12 | 2.04 | 1.94 | 1.72 | 2.79 | 0.984 | 2.9 |
| C=C1/C(=C\C=C2/CCC[C@]3(C)[C@@H]([C@H](C)CCCC(C)(C)O)CC[C@@H]23)C[C@@H](O)C[C@@H]1O [Calcitriol] | 1.91 | 1.1 | 1.24 | 2.23 | 0.859 | 1.36 |
| CC1(C)S[C@@H]2[C@H](NC(=O)Cc3ccccc3)C(=O)N2[C@H]1C(=O)O.CCN(CC)CCOC(=O)c1ccc(N)cc1 [Penicillin G Procaine] | 0.821 | 0.676 | 0.97 | 1.38 | 0.466 | 1.24 |
| CN(C)CCc1c[nH]c2ccc(Cn3cncn3)cc12 [Rizatriptan Benzoate] | 1.43 | 1.08 | 1.46 | 2.54 | 1.06 | 2.42 |
| OCc1ccccc1 [Benzyl alcohol] | 1.29 | 0.876 | 0.897 | 1.21 | 1.52 | 1.19 |
| CC(C)NC[C@@H](C(=O)N1CCN(c2ncnc3c2[C@H](C)C[C@H]3O)CC1)c1ccc(Cl)cc1 [Ipatasertib (GDC-0068)] | 2.48 | 2.97 | 2.12 | 2.49 | 1.13 | 2.11 |
